# Tau fluor cs: Counterscreen qHTS for Inhibitors of Tau Fibril Formation, Fluorescence Polarization. tau K18 P301L Alexa594 fluorescence, heparin fibrillization. Potency, µM (highest dose often 57.7 µM), without a hit: at the top dose activity change, negative = decrease. actives 0.93% (n = 280,000). AID 1463, 2008; note: potency is the fitted concentration of half-maximal effect; nearly all actives have a fitted effect of over 55% in size
#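 Human tau K18 P301L (15 uM unlabeled, 0.24 uM Alexa 594-labeled) in 100 mM sodium acetate pH 7 with 20 uM heparin, 6 hr at 37 C. ThT 30 uM added, 1 hr ambient; Alexa 594 FP and total fluorescence read at 555/632 nm.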
# JMJD2E inh: qHTS Assay for Inhibitors of Human Jumonji Domain Containing 2E (JMJD2E); Lysine-specific demethylase 4E (Homo sapiens), B2RXH2; JMJD2E catalytic domain, FDH-coupled NADH fluorescence (FDH is formaldehyde dehydrogenase); Potency, µM (series often up to 57.1 µM), inactives show at the highest dose activity change, negative = inhibition, usual class: inhibitors; actives 1.6% (n = 230,000); AID 2147, 2009; active = well fitted inhibition curve with a large enough effect, not every such curve was filed as active; inconclusive = small, poorly fitted or top-dose-only effect, or another doubt; inactive = no such curve, though single readings can be large or run the other way;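 note: potency is the fitted concentration of half-maximal effect; 0% = wells with enzyme and -100% = buffer wells without enzyme; nearly all actives have a fitted effect of over 50% in size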
# Tau fibril FP: qHTS for Inhibitors of Tau Fibril Formation, Fluorescence Polarization; Microtubule-associated protein tau (Homo sapiens), P10636; K18 P301L tau heparin fibrillization, Alexa594 FP, 6 h; Potency, µM (titrated, usually from 57.7 µM), inactives show at the highest dose activity, negative = inhibition, hits mostly inhibitors; actives 0.39% (n = 280,000); AID 1468, 2008; note: potency is the fitted concentration of half-maximal effect; nearly all actives have a fitted effect of over 55% in size
# Target sequence (P10636 561-689 P618L limits assumed): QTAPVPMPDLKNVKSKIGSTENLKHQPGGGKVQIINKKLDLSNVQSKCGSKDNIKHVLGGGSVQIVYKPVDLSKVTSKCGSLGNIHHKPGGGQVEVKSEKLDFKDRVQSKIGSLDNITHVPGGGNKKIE
#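 Heparin (20 uM) drove fibril formation of recombinant tau K18 P301L, 15 uM unlabeled with 0.24 uM Alexa 594 label, for 6 hr at 37 C in 100 mM sodium acetate pH 7. Fluorescence polarization (555/632 nm) read 1 hr after 30 uM ThT.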
# NPSR antagonist: qHTS Assay for Antagonists of the Neuropeptide S Receptor: cAMP Signal Transduction. CHO-NPSR cells, cAMP TR-FRET, antagonist mode. Potency, µM (highest dose often 38.3 µM), inactives show top-dose activity change, negative = inhibition, most hits filed as inhibitors. Q6W5P4. actives 1% (n = 220,000); note: potency is the fitted concentration of half-maximal effect; nearly all actives have a fitted effect of over 50% in size
# Target sequence (Q6W5P4 whole entry, looked up): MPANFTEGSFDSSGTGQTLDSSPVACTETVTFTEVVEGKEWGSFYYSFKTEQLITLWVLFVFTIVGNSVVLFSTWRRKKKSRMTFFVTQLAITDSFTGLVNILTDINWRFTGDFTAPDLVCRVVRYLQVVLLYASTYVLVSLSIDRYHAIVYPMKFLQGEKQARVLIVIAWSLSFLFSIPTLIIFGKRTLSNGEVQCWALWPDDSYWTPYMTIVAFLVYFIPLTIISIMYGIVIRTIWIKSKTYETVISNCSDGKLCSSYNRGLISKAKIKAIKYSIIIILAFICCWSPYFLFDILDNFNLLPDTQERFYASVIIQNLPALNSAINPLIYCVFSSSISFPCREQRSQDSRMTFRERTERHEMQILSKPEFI
# PNC inhibitor: High Content Assay for Compounds that inhibit the Assembly of the Perinucleolar Compartment | actives 3.1% (n = 140,000) | PC3M PTB-GFP, PNC prevalence imaging, 16 h; active compounds read low | activity change (PNC), negative = inhibition, % at 10 µM | AID 2417, 2010;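 active = readout at or below -70, meaning at least 70% loss of cells showing the perinucleolar compartment, a nuclear body marking cancer cells; inconclusive = readout between -30 and a set limit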;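 note: plate controls were DMSO wells for no effect and camptothecin positive control wells for full effect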
#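 Compounds are pinned in duplicate onto adhered PC3M cells stably expressing GFP-tagged PTB and incubated 16 h at 37 C. Cells are then fixed, nuclei stained with Hoechst, and PNC-positive cells counted.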
# Tau fibril ThT: qHTS for Inhibitors of Tau Fibril Formation, Thioflavin T Binding; Microtubule-associated protein tau (Homo sapiens), P10636; actives 2.1% (n = 270,000); Potency, µM (titrated, usually from 57.4 µM), for inactives: at the highest dose activity, negative = inhibition, hits mostly inhibitors; AID 1460, 2008; recombinant tau K18 P301L (four-repeat tau fragment), heparin-induced fibrillization, ThT fluorescence; note: potency is the fitted concentration of half-maximal effect; nearly all actives have a fitted effect of over 55% in size
#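 Aggregation was driven by heparin (20 uM final) acting on recombinant tau […] bearing P301L in 100 mM sodium acetate pH 7; fibrils were detected with Thioflavin T.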
# The depositor's hits bear a star; ? = inconclusive; nt = no result shown; [ ] = remark or other dose. Sampled rows, rich in hits. Any-hit rate of the full collection: about 5.1%. Unless noted, calls come from the whole dose curve; as a rule, active = well fitted curve in the direction sought with a large enough effect; inconclusive = small, poorly fitted or top-dose-only effect, or another doubt; inactive = no such curve, though single readings can be large; an effect the other way counts as inactive or inconclusive. Unless noted, % is set by controls: 0 for no effect and ±100 for the full control effect.
SMILES,Tau fluor cs,JMJD2E inh,Tau fibril FP,NPSR antagonist,PNC inhibitor,Tau fibril ThT
CN(C)c1ccc(/C=C/C=C/c2sc3ccccc3[n+]2C)cc1,?,-1.0%,?,?,nt,6.31µM*
Clc1ccc(C2=CCC[C@H]3CC[C@@H]2N3)cn1,-6.6%,-8.6%,5.6%,nt,nt,-15.3%
c1cc2c(cc1[C@H]1OC[C@@H]3[C@H]1CO[C@H]3c1ccc3c(c1)OCO3)OCO2,?,-15.3%,-1.7%,nt,nt,?
CN1CC[C@@]2(C)c3cc(O)ccc3N(C)C12 (stereo partly specified),?,5.01µM*,8.91µM*,?,nt,7.08µM*
CCn1c(O)c(/C=N/NC(=O)c2ccccc2)c(=O)[nH]c1=S,-21.1%,31.6µM*,0.4%,0.2%,nt,nt
CCN(CC)c1ccc(/C=C2\C(=O)NC(=S)N(C)C2=O)o1,-9.9%,0.3%,6.2%,-43.1%,nt,14.1µM*
O=C1/C(=C\c2ccccc2)C[C@@]2(O)[C@H]3Cc4ccc(O)c5c4[C@@]2(CCN3CC2CC2)[C@H]1O5,-0.2%,nt,-8.7%,nt,nt,-15.9%
Cc1ccc(C(=O)COC(=O)c2cccc(NC(=O)c3ccc(Br)cc3)c2)cc1,-25.3%,nt,?,nt,nt,9.7%
COc1ccc(/C=C/C(=O)N2CC3C[C@@H](C2)Cn2c3cccc2=O)cc1OC,-14.5%,?,-4.0%,nt,nt,-11.1%
CC1=C[C@@H]2c3cccc4[nH]cc(c34)C[C@H]2N(C)C1,?,nt,-13.8%,nt,nt,15.8µM*
CCOc1ccccc1-n1c(O)c(C=Nc2ccc(N(CC)CC)cc2)c(=O)[nH]c1=O,-29.9%,-18.3%,-10.4%,-2.3%[7.67 µM],18.1,?
NC(N)=Nc1ccc2[nH]c3c(c2c1)C[C@@]1(O)[C@H]2Cc4ccc(O)c5c4[C@@]1(CCN2CC1CC1)[C@H]3O5,-4.1%,10µM*,-0.9%,?,nt,1.3%
O=c1c(O)c(-c2ccc(O)c(O)c2)oc2c(O)c(O)cc(O)c12,?,2.82µM*,7.94µM*,nt,nt,3.55µM*
CCOC(=O)c1c(C)n(Cc2ccccc2)c2ccc(OCC(O)Cn3nc(C)cc3C)cc12 (stereo unspecified),-12.9%,?,-10.2%,?,-80.4*,-17.5%
CCOC(=O)c1c(NC(=O)c2c(N)n(CCCOC)c3nc4ccccc4nc23)sc2c1CCCC2,?,9.7%,11.5%,-0.3%[46.1 µM],?,?
CC/C=C\C/C=C\C/C=C\C/C=C\C/C=C\CCCC(=O)NCCO,-9.1%,7.1%,7.6%,nt,nt,-4.7%
O=C1NC(=O)C(=Cc2ccc(N3CCN(C(=O)c4ccccc4)CC3)c([N+](=O)[O-])c2)C(=O)N1,-15.2%,22.4µM*,-13.0%,8.3%,nt,11.2µM*
CC(C)N(Cc1ccccc1)C(=O)CCS(=O)(=O)c1ccc2c(c1)oc(=O)n2C,-16.3%,nt,-5.2%,nt,nt,?
CN[C@@H]1C[C@H](c2ccc(Cl)c(Cl)c2)c2ccccc21,-18.9%,7.9%,1.1%,nt,nt,-23.1%
